# Structures can show the parent of a compound that is named as a salt.
# System: Brugia pahangi adult female
# Assay: IC50 motility inhibition on day 3
# Conditions: 3 days
# Experimental: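 Single adult female Brugia pahangi worms in 24-well plates (RPMI-1640, 5% FBS, 37 °C) were treated with 10 µM of each compound from a 2121-drug library (4 replicates; 1% DMSO vehicle and 10 µM auranofin controls). Motility was recorded with WormAssay dark-field imaging, and % inhibition of motility on day 3 is relative to vehicle. IC50 values for selected hits come from a 6-point dilution series (30 to 0.1 µM) fitted in GraphPad Prism.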
row,SMILES,IC50 motility inhibition on day 3 [µM]
1,Oc1ccc2ccccc2c1 [beta-naphthol],8.31
2,CSc1ccc2c(c1)N(CCC1CCCCN1C)c1ccccc1S2 (stereo not given) [Thioridazine hydrochloride],8.08
3,CCCCCCCCCc1ccc(OCCOCCOCCOCCOCCOCCOCCOCCOCCO)cc1 [nonoxynol-9],3.24
4,C[n+]1c2cc(N)ccc2cc2ccc(N)cc21 [acriflavinium hydrochloride],4.62
5,COc1cc(C)c2c(Oc3cccc(C(F)(F)F)c3)c(OC)cc(NC(C)CCCN)c2n1 (stereo not given) [Tafenoquine Succinate],14.1
6,C[n+]1cc2c3c(ccc2c2ccc4cc5c(cc4c21)OCO5)OCO3 [Sanguinarine chloride],6.08
7,Cc1cc(C2CCCCC2)n(O)c(=O)c1 [ciclopirox olamine],0.287
8,O=C(Nc1ccc([N+](=O)[O-])cc1Cl)c1cc(Cl)ccc1O [niclosamide],1.17
9,O=[N+]([O-])c1ccc(O)c2ncccc12 [nitroxoline],6.7
10,CCCCC(CC)COC(=O)CC(C(=O)OCC(CC)CCCC)S(=O)(=O)O (stereo not given) [docusate sodium],0.294
11,COC(=O)C1=C(C)NC(C)=C(C(=O)OC(C)C)C1c1cccc2nonc12 (stereo not given) [isradipine],2.75
12,CC(=O)Oc1ccccc1C(=O)Nc1ncc([N+](=O)[O-])s1 [nitazoxanide],5.78
13,Oc1c(I)cc(Cl)c2cccnc12 [clioquinol],2.61
14,C1CCC(C(CC2CCCCN2)C2CCCCC2)CC1 (stereo not given) [perhexiline maleate],7.46
15,CC[n+]1c(-c2ccccc2)c2cc(N)ccc2c2ccc(N)cc21 [homidium bromide],5.43
16,COc1cc(NC(C)CCCN)c2ncccc2c1 (stereo not given) [primaquine diphosphate],5.06
17,O=C1c2cccc(O)c2C(=O)c2c(O)cccc21 [dantron],18.3
18,CN(C)c1ccc(C(=C2C=CC(=[N+](C)C)C=C2)c2ccc(N(C)C)cc2)cc1 [gentian violet],0.3
19,CC1=CC(=O)c2ccccc2C1=O [menadione],4.23
20,Oc1c(Cl)cc(Cl)c(Cl)c1Cc1c(O)c(Cl)cc(Cl)c1Cl [hexachlorophene],1.7

row,SMILES,IC50 motility inhibition on day 3 [µM]
1,CN(C)c1ccc2nc3ccc(=[N+](C)C)cc-3sc2c1 [methylene blue],1.06
2,O=C(CCN1CCC(c2ccccc2)C1)c1ccc2c(c1)OCCO2 (stereo not given) [Proroxan],8.53
3,Clc1ccc(CSC(Cn2ccnc2)c2ccc(Cl)cc2Cl)cc1 (stereo not given) [sulconazole nitrate],4.62
4,O=C1C(O)=C([C@H]2CC[C@H](c3ccc(Cl)cc3)CC2)C(=O)c2ccccc21 [atovaquone],4.16
5,CC(C)/N=c1\cc2n(-c3ccc(Cl)cc3)c3ccccc3nc-2cc1Nc1ccc(Cl)cc1 [clofazimine],> 30
6,CCCCCCCCCCCCCCCC[N+](C)(C)CCN(Cc1ccc(OC)cc1)c1ncccn1 [thonzonium bromide],1.07
7,CCCCCCCCNC(C)C(O)c1ccc(SC(C)C)cc1 (stereo not given) [suloctidil],3.66
8,CC(C)(C)CC(C)(C)c1ccc(OCCOCC[N+](C)(C)Cc2ccccc2)cc1 [benzethonium chloride],1.4
9,Cc1cc(C(C)(C)CC(C)(C)C)ccc1OCCOCC[N+](C)(C)Cc1ccccc1 [methylbenzethonium chloride],3.46
10,Clc1ccc(C(Cn2ccnc2)OCc2ccsc2Cl)c(Cl)c1 (stereo not given) [tioconazole],3.18
11,O=C(Nc1ncc([N+](=O)[O-])s1)c1ccccc1O [Tizoxanide],3.4
12,Clc1ccccc1C(c1ccccc1)(c1ccccc1)n1ccnc1 [clotrimazole],5.5
13,COC(=O)C1=C(C)NC(C)=C(C(=O)OCC(C)C)C1c1ccccc1[N+](=O)[O-] (stereo not given) [nisoldipine],9.81
14,O=C1CN(/N=C/c2ccc([N+](=O)[O-])o2)C(=O)N1 [nitrofurantoin],11.6
15,Cc1cc2nc3c(=O)[nH]c(=O)nc-3n(C[C@H](O)[C@H](O)[C@H](O)CO)c2cc1C [riboflavin],16
16,CCCCCCCCCCCCC[N+](C)(C)Cc1ccccc1 [benzalkonium chloride],1.9
17,Clc1ccc(COC(Cn2ccnc2)c2ccc(Cl)cc2Cl)cc1 (stereo not given) [econazole nitrate],3.97
18,O=C(Nc1ccc([N+](=O)[O-])cc1Cl)c1ccccc1O,2.6
19,Oc1c(I)cc(I)c2cccnc12 [iodoquinol],1.9
20,Clc1ccc(Cn2c(CN3CCCC3)nc3ccccc32)cc1 [clemizole hydrochloride],6.51

# — the supplement of paper PMC7830784
